Data reported in ChEMBL document CHEMBL3988442, “University of Dundee, Small-Polar-MMV Screening Library” (2021).
For some assays here: Potency and affinity values are given separately.

Legend:
Design in all cases: scale not given: direction of the effect not stated beside the values
[1] = target: Protein translocase subunit SecA (Escherichia coli (strain K12)) (UniProt P10408); assay: Assay to Identify E. coli SecA ATPase Inhibitors; type: functional; conditions: 30 µM
[2] = target: T1, Ubiquitin-activating enzyme e1, putative (Leishmania donovani (strain BPK282A1)) (UniProt E9BSI1); assay: Leishmania donovani Ubiquitin Activating Enzyme (LdE1); type: functional; conditions: 30 µM
T1 sequence (whole entry): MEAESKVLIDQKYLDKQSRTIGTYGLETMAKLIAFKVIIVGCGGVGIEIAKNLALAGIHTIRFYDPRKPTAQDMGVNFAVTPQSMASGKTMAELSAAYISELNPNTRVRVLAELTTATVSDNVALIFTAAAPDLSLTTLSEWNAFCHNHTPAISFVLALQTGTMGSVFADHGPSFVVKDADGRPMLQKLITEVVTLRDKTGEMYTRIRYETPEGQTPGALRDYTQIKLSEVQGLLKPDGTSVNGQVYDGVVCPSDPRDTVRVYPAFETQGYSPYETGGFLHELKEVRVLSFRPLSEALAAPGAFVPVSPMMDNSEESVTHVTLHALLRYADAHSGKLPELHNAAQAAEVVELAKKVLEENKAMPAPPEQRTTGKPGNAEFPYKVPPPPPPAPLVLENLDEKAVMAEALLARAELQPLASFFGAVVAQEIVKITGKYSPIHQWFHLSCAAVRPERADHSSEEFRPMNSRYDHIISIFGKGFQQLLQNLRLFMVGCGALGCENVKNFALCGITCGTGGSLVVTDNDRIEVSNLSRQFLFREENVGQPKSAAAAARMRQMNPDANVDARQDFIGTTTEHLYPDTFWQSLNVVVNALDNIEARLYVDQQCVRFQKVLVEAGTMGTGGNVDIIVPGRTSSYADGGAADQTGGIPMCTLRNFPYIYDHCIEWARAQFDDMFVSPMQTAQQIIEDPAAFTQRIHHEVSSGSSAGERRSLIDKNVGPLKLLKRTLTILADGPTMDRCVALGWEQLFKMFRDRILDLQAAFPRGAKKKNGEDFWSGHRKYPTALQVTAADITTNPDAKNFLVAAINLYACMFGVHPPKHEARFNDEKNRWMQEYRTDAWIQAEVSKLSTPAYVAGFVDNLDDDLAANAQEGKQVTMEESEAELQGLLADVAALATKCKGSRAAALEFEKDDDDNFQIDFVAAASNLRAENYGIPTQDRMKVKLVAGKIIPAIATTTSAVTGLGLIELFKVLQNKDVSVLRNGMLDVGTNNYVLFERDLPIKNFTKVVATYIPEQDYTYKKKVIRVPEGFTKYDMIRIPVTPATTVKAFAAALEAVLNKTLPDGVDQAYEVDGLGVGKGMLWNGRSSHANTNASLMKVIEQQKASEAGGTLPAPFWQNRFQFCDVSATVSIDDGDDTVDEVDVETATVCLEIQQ

[3] = target: Sialic acid-binding Ig-like lectin 9 (Homo sapiens) (UniProt Q9Y336); assay: Hs-Siglec9 ALPHAscreen SOP 20170721; conditions: 10 µM
Sequence of Sialic acid-binding Ig-like lectin 9 (Homo sapiens) (Q9Y336 whole entry): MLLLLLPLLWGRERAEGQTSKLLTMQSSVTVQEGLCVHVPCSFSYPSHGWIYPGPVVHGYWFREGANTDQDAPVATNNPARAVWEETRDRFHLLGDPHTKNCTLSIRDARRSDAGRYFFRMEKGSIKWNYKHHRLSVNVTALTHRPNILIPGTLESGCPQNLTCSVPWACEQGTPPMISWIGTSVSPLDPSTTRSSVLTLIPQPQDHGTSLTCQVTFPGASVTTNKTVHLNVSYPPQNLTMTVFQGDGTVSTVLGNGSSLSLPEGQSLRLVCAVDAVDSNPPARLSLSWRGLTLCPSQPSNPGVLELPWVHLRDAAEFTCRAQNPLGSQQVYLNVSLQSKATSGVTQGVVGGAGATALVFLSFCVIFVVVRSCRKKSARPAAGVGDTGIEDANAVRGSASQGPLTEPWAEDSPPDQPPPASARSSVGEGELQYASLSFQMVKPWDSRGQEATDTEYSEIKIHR

[4] = system: Trypanosoma cruzi; assay: Trypanosoma cruzi phosphomannomutase and mannose-1-phosphate guanylyltransferase assay; type: functional; conditions: 10 µM
[5] = target: T2, Arginase-2, mitochondrial (Homo sapiens) (UniProt P78540); assay: in vitro enzyme assay to detect the production of urea directly proportional to the activity of Arginase II; type: functional; conditions: 33.3 µM; note: in the data most compounds retested in dose-response had high values
T2 sequence (whole entry): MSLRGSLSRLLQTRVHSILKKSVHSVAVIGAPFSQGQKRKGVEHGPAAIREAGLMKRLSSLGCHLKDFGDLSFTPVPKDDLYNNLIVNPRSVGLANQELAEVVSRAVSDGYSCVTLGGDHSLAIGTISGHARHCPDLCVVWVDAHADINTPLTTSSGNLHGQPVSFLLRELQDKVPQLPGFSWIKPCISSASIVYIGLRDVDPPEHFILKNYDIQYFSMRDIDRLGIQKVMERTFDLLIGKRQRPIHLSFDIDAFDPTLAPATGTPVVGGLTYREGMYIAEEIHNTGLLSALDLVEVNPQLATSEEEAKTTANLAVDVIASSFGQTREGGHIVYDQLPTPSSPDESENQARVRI

[6] = target: T3, Proteasome subunit beta (Trypanosoma cruzi) (UniProt O96673); assay: Trypanosoma cruzi proteasome chymotrypsin-like activity (TcProtChymo) assay.; note: in the data most compounds retested in dose-response had high values; type: functional; conditions: 9.37 µM
T3 sequence (whole entry): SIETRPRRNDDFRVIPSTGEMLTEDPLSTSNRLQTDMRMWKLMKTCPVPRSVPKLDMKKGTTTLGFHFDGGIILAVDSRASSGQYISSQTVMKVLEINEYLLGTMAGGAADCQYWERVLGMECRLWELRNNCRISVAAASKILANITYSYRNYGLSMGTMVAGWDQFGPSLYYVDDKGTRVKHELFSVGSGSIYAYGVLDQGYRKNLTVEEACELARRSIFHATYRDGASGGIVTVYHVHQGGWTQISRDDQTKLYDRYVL

[7] = species on record: Homo sapiens; assay: To identify inhibition of the IFN signalling (Jak-Stat) pathway via expression of an eGFP reporter gene under the control of an IFN-stimulated response element (ISRE) containing MxA promoter.; type: functional; conditions: 30 µM
[8] = target: T4, Tyrosyl-tRNA synthetase, putative (Trypanosoma cruzi (strain CL Brener)) (UniProt Q4DSP6); assay: Trypanosoma cruzi tyrosyl tRNA synthetase (TcYRS) _High Tyrosine SOP; type: functional; conditions: 30 µM; note: in the data most compounds retested in dose-response had high values
T4 sequence (whole entry): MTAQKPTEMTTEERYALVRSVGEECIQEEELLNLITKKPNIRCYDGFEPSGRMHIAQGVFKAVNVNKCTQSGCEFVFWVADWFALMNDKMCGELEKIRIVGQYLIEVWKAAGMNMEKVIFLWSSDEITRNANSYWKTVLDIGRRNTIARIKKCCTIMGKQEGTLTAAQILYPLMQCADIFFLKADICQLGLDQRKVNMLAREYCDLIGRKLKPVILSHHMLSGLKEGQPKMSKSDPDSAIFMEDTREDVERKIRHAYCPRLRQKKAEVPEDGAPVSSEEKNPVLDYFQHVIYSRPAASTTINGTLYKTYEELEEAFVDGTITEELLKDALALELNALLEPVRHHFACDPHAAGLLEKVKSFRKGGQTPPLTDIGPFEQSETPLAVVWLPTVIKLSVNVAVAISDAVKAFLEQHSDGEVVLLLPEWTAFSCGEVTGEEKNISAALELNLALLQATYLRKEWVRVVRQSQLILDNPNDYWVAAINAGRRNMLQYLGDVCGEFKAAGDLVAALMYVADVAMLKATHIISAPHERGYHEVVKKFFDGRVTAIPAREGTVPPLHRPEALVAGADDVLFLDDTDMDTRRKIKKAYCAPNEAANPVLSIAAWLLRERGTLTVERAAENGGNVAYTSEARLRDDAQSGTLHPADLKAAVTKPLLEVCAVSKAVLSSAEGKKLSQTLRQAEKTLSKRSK

[9] = target: T4, Tyrosyl-tRNA synthetase, putative (Trypanosoma cruzi (strain CL Brener)); assay: Trypanosoma cruzi tyrosyl tRNA synthetase (TcYRS) SOP; type: functional; conditions: 30 µM
[10] = target: Chromo domain-containing protein 1 (Saccharomyces cerevisiae (strain ATCC 204508 / S288c) (Baker's yeast)) (UniProt P32657); assay: ScCHD-1 Enzyme Inhibition Assay; type: functional; conditions: 30 µM; note: in the data most compounds retested in dose-response had high values
Sequence of Chromo domain-containing protein 1 (Saccharomyces cerevisiae (strain ATCC 204508 / S288c) (Baker's yeast)) (P32657 whole entry, the tested form may be a part): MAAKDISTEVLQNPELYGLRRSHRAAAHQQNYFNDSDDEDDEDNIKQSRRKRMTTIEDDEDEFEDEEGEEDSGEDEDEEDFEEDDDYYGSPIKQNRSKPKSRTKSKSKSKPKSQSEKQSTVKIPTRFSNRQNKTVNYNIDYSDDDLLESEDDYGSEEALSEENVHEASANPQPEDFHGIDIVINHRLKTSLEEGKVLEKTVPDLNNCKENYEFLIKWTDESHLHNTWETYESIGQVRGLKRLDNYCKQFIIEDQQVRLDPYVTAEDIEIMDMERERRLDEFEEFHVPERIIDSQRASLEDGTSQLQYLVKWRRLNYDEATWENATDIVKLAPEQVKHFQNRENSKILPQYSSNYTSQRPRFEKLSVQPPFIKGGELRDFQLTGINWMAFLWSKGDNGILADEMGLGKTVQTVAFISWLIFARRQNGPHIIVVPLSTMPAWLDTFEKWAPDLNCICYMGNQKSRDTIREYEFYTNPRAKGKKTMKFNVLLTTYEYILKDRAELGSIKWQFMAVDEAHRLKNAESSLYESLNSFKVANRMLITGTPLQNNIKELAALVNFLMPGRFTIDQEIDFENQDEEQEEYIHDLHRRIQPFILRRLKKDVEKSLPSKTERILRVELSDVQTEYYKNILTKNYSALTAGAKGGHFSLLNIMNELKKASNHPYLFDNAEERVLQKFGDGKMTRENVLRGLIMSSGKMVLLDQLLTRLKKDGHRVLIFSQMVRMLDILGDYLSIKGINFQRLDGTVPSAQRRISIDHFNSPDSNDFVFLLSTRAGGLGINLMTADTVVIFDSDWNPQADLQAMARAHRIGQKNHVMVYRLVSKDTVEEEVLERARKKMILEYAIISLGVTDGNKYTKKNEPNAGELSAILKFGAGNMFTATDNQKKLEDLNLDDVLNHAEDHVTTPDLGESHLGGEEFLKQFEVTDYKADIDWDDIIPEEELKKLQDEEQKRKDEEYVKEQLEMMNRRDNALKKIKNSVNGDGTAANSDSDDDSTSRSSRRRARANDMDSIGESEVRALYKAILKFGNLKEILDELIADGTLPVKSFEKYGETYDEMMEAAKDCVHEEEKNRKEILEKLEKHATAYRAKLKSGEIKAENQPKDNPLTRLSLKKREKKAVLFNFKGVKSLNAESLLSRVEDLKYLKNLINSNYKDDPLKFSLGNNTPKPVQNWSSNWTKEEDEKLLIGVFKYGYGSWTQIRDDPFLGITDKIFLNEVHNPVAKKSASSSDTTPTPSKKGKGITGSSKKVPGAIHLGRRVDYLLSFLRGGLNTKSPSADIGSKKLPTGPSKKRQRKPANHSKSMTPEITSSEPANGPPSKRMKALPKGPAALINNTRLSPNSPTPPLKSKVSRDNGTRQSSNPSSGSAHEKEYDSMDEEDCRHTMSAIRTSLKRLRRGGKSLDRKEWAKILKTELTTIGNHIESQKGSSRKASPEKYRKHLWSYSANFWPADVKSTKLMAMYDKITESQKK

Sequence of Protein translocase subunit SecA (Escherichia coli (strain K12)) (P10408 whole entry): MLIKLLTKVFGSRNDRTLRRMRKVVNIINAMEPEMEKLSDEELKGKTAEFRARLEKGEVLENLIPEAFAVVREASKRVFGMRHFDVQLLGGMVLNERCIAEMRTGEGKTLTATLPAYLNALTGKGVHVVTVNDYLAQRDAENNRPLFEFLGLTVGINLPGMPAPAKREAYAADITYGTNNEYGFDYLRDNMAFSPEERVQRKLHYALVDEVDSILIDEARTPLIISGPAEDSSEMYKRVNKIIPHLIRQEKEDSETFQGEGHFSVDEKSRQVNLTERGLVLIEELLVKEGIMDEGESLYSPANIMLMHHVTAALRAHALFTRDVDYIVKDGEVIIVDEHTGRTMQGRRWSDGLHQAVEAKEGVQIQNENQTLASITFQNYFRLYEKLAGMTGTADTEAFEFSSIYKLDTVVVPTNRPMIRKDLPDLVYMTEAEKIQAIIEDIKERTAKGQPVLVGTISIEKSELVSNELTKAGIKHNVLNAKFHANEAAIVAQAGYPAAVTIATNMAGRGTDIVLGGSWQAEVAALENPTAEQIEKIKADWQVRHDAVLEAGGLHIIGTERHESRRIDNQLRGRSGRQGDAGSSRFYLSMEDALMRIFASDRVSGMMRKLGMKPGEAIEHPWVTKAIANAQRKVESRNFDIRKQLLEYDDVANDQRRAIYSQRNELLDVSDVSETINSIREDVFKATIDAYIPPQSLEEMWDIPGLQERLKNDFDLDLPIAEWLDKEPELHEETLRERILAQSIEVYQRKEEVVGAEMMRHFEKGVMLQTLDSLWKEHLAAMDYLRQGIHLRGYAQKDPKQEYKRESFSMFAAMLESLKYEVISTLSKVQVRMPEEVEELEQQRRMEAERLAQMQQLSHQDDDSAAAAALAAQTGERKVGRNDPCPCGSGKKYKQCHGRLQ

Compound | Percent Effect [1] [%] | Percent Effect [2] [%] | Percent Effect [3] [%] | Percent Effect [4] [%] | Percent Effect [5] [%] | Percent Effect [6] [%] | Percent Effect [7] [%] | Percent Effect [8] [%] | Percent Effect [9] [%] | Percent Effect [10] [%]
Cc1cc(C)n(C2CCCN(C(=O)c3c(C)c(C)n[nH]c3=O)C2)n1 (stereo not given) | -1.62 | 8 | 4.21 | -4.62 | 0.887 | 4.16 | 17.4 | 1.58 | 2.56 | -4.78
COCCN1C[C@@H]2CN(C(=O)[C@H]3CCCO3)C[C@@H]2C1=O | 0.0627 | 16.9 | -1.76 | -6.38 | 3.65 | 24.5 | 7.75 | 7.73 | 12.5 | -7.63
O=C(NCC(=O)N1CCCCC1)c1ccoc1 | 2.38 | 13 | 0.0749 | -7.46 | 2.25 | 17.2 | 18.2 | 4.9 | 18.8 | -8.97
O=C(NCc1cc[nH]n1)NCC(O)c1ccc(F)cc1F (stereo not given) | -0.475 | 8 | -0.795 | -4.82 | -0.444 | 7.38 | -4.21 | 5.79 | 10.3 | -7.37
O=C(NCCOc1ccc(Cl)cc1)N1CCS(=O)(=O)CC1 | -5.3 | 5.13 | -7.37 | 6.1 | -1.23 | 6.74 | 3.33 | -0.478 | 10.8 | -6.32
CC1(C)OCC(CNC(=O)c2cnn(-c3cc(Cl)ccc3Cl)c2N)O1 (stereo not given) | 3.78 | 9.33 | -9.42 | -1.97 | 3.98 | 17.1 | 11.8 | 0 | 7.5 | -20.1
Cc1csc(N2CCCN(C(=O)c3c(C)oc(C)c3C)CC2)n1 | -7.12 | 18.7 | 3.18 | 4.22 | -1.77 | 20.1 | 8.84 | 7.89 | 17.9 | -8.96
COCCN1CCCN(C(=O)NC(C)Cn2ccnc2)CC1 (stereo not given) | 0.718 | 13 | 12.5 | 0.56 | -4.71 | -0.702 | 8.17 | 0 | 18.8 | -5.5
CCc1ncc2c(n1)CN(CC(=O)Nc1nnc(C)s1)CC2 | -2.11 | 5.33 | 0.404 | -4.22 | 5.32 | 8.4 | -8.8 | 6.84 | 10.3 | -13.6
Cc1nc(C)n(CC2CCCN2Cc2nc3ccccc3nc2C)n1 (stereo not given) | -4.08 | 0 | 4.74 | -0.402 | 1.33 | 15.5 | 2.68 | 5.79 | 7.69 | -11.7
COc1cccc(OC)c1C(=O)N1CCN(c2ccccc2F)CC1 | 0.59 | 12 | 0.141 | -4.34 | -6.2 | 12.2 | 46.4 | 0 | -5 | -24.9
